Screening results: PubChem, National Center for Advancing Translational Sciences (NCATS)
A selection: hits, their analogues and other compounds. The true share with any hit is near 2.1%.
Abeta rescue: restores growth of yeast expressing A-beta42 peptide; yeast expressing A-beta42, growth rescue, OD600, 48 h; response scale: 0% DMSO, 100% iron-clioquinol control; 0.063% of 410,000 active; Potency, µM (titrated, usually from 46.1 µM), usual class: activators; note: nearly all actives have a fitted effect of over 55% in size
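Yeast A-beta toxicity model in growth medium with pinned compounds, 48 h at 30 C; growth read as absorbance at 600 nm. Normalized to FeCl3/clioquinol equimolar mix (positive) and DMSO (negative).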
aSyn rescue: alpha-synuclein toxicity inhibition in yeast | Yeast expressing alpha-synuclein, growth rescue, BacTiter-Glo, 24 h | Potency, µM (highest dose often 46.1 µM), hits mostly activators | 0.14% of 370,000 active | AID 652106; note: nearly all actives have a fitted effect of over 65% in size
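Rescue of yeast growth: cells expressing toxic alpha-synuclein, induced in galactose at OD600 0.02, incubated with compound 24 h at 30 C. ATP luminescence quantified growth; inhibitors of toxicity appear as activators.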
TDP-43 yeast inh: inhibitors of TDP-43 toxicity in yeast. TDP-43 expressing yeast growth rescue, BacTiter-Glo, 24 h. Potency, µM (highest dose often 46.1 µM), actives largely listed as activators. 1.8% of 410,000 active. AID 652104; note: nearly all actives have a fitted effect of over 50% in size
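Yeast cells expressing TDP-43 under galactose induction are exposed to compounds for 24 hr at 30 deg C. BacTiter-Glo luminescence measures growth, so protective compounds score as activators.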
FUS suppressor: suppressors of FUS proteinopathy in yeast; S. cerevisiae FUS-expressing, growth rescue, OD600, 24 h; Potency, µM (top dose mostly 76.6 µM), actives largely listed as activators; 0.24% of 390,000 active; AID 1347120; note: nearly all actives have a fitted effect of over 55% in size
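Quantitative HTS measuring growth restoration of FUS-toxic yeast. Galactose-induced cells (OD 0.005) were exposed 24hr at 30C to compounds at several concentrations, then absorbance at 600 nm was recorded.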
Each line names hits and unclear results; the compound was inactive in the other large screens; ! = not active in a repeat. Calls come from the whole dose curve; as a rule, active = well fitted curve in the direction sought with a large enough effect; inconclusive = small, poorly fitted or top-dose-only effect, or another doubt; inactive = no such curve, though single readings can be large; an effect the other way counts as inactive or inconclusive.

Cc1ccc(CNc2cc(C)nc3nc(-c4cccc(C)c4)nn23)cc1	TDP-43 yeast inh 20µM
CCC(C)c1ccc(C(C)NC(=S)NCc2ccc(F)cc2)cc1 (configuration not stated)	Abeta rescue 3.5µM
CCOc1ccc(CSCCNC(=S)Nc2ccccc2)cc1	Abeta rescue inconclusive, TDP-43 yeast inh inconclusive
O=C(CSCC(=O)N1CCCCC1)Nc1nc(-c2ccccc2)c(-c2ccccc2)s1	TDP-43 yeast inh inconclusive, FUS suppressor 17.8µM
CCCCNC(=O)C[C@@H]1C[C@@]2(C(=O)OCC)CCCC=C2N(CCC2=CCCCC2)C1=O	TDP-43 yeast inh 35µM
COCc1cc(C)nc(N2CCc3ccccc32)c1C#N	none
NNC(=O)c1cc2cc(Oc3ccccc3)ccc2[nH]1	TDP-43 yeast inh 10µM
CCOC(=O)N1CCC(NC(=O)c2ccc3c(c2)N(Cc2ccc(F)cc2)C(=O)c2ccccc2S3(=O)=O)CC1	FUS suppressor 25µM (no result: aSyn rescue)
CC1CCCN(CC(=O)N2c3ccccc3Sc3ccccc32)C1 (configuration not stated)	Abeta rescue 22µM
COc1ccccc1OCCOc1ccc(/C=C2/C(=N)N3OC(C)=CC3=NC2=O)cc1OC	none
CCc1cc(C(=O)c2ccccc2)c(N)s1	TDP-43 yeast inh 11µM
Cc1cc(C)cc(-n2c(SCC(=O)Nc3ccccc3)nc3c(oc4ccccc43)c2=O)c1	none (no result: aSyn rescue)
COCc1cc(C)nc2oc(C(=O)c3ccccc3)c(N)c12	TDP-43 yeast inh 13µM
O=C(O)C1CCCCC1C(=O)Nc1ccc2c(c1)OCCO2 (configuration not stated)	none
Cc1ccc(NC(=O)CNc2ccccc2N2CCCC2=O)cc1S(=O)(=O)N1CCCCC1	none (no result: FUS suppressor)
Cc1ccc(C)c(Nc2cc(C)nc(-c3ccccc3O)n2)c1	TDP-43 yeast inh 14.1µM
CCn1cc(Br)c(C(=O)Nc2ccc(F)c(Cl)c2)n1	TDP-43 yeast inh 11.2µM
O=C(O)c1cc(C(=O)O)cc(N2C(=O)CSC2=S)c1	none
OC(c1ccccc1)c1nc(-c2ccccc2)cs1 (configuration not stated)	none
O=C(c1cc(F)c(F)cc1Cl)N1CCCCC1	none
N#CC(c1ccc(Cl)nn1)c1ccc(Cl)cc1Cl (configuration not stated)	TDP-43 yeast inh 12.6µM
COCCNC(=O)c1cc(-c2ccccc2)nn1CC1CC(c2cccc([N+](=O)[O-])c2)=NO1 (configuration not stated)	none
COC(=O)[C@]12C[C@H](CC(=O)N3CCC(c4ccccc4)CC3)C(=O)N(Cc3ccc(Cl)cc3Cl)C1=C[C@H](C(C)(C)C)O[C@@H]2C	none (no result: Abeta rescue, aSyn rescue, TDP-43 yeast inh)
CN1C(=O)/C(=N\OC(=O)c2cccc3ccccc23)c2ccccc21	aSyn rescue inconclusive, TDP-43 yeast inh 17.8µM
OC[C@H]1O[C@@H](Oc2ccc(O)cc2)[C@H](O)[C@@H](O)[C@@H]1O	none
CCOC(=O)c1ccc(NC(=O)c2nn(CC)cc2Br)cc1	none
COc1ccc(N2CCN(c3ncnc4scc(-c5ccc(C)cc5)c34)CC2)cc1	TDP-43 yeast inh inconclusive
O=C(CSc1nc2ccccc2o1)NCc1ccc2c(c1)OCO2	TDP-43 yeast inh 14µM
O=C(CSc1ccc(-c2ccco2)nn1)Nc1ccccc1F	TDP-43 yeast inh 28.2µM
Cc1cc(NC(=O)/C=C/c2ccccc2)c(C(C)C)cc1O	none
Cc1nc(Nc2ccc3c(c2)OCCO3)c2c(C)c(C)sc2n1	TDP-43 yeast inh 11.2µM, FUS suppressor inconclusive
CCOC(=O)c1c(/N=C/C2=C(O)CCCC2=O)sc(C)c1C	none
O=c1c2ccccc2oc2cc(C#Cc3ccccn3)ccc12	TDP-43 yeast inh inconclusive
CCOC(=O)CC(=O)CSc1nc(N)c(C#N)c(-c2ccc(Cl)cc2)c1C#N	FUS suppressor inconclusive
Cc1cc(C)cc(OC(=O)c2cccnc2)c1	none
COC(=O)c1ccc(NC(=S)NC(=O)C2CCC2)cc1	Abeta rescue 8.9µM, TDP-43 yeast inh inconclusive
CCc1nc2ccc(C(=O)N3CCN(c4ccccc4F)CC3)cc2nc1CC	TDP-43 yeast inh 20µM!, FUS suppressor inconclusive
